According to PubChem BioAssay (NCATS):
Values joined by “and” are separate entries in the source; they are usually repeats but may differ in a detail not shown here. Identical values can stand only once. Results filed as inconclusive are left out. Entries that show only a call come without a potency. Active and inactive are the calls of the source. Unless noted, calls follow the shape of the dose curve; as a rule, active = well fitted curve in the direction sought with a large enough effect; inconclusive = small, poorly fitted or top-dose-only effect, or another doubt; inactive = no such curve, though single readings can be large; an effect the other way counts as inactive or inconclusive.

Experiments:
[1] = biological target: Voltage-gated inwardly rectifying potassium channel KCNH2 (Homo sapiens) (UniProt Q12809); assay: qHTS Assay for Small Molecule Inhibitors of the Human hERG Channel Activity (AID 588834);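 also: lower thallium flux fluorescence means stronger hERG block; nearly all actives have a fitted effect of over 50% in size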; also: potency is read from the fitted curve at half-maximal effect
Chain of Voltage-gated inwardly rectifying potassium channel KCNH2 (Homo sapiens) (Q12809 whole entry, looked up): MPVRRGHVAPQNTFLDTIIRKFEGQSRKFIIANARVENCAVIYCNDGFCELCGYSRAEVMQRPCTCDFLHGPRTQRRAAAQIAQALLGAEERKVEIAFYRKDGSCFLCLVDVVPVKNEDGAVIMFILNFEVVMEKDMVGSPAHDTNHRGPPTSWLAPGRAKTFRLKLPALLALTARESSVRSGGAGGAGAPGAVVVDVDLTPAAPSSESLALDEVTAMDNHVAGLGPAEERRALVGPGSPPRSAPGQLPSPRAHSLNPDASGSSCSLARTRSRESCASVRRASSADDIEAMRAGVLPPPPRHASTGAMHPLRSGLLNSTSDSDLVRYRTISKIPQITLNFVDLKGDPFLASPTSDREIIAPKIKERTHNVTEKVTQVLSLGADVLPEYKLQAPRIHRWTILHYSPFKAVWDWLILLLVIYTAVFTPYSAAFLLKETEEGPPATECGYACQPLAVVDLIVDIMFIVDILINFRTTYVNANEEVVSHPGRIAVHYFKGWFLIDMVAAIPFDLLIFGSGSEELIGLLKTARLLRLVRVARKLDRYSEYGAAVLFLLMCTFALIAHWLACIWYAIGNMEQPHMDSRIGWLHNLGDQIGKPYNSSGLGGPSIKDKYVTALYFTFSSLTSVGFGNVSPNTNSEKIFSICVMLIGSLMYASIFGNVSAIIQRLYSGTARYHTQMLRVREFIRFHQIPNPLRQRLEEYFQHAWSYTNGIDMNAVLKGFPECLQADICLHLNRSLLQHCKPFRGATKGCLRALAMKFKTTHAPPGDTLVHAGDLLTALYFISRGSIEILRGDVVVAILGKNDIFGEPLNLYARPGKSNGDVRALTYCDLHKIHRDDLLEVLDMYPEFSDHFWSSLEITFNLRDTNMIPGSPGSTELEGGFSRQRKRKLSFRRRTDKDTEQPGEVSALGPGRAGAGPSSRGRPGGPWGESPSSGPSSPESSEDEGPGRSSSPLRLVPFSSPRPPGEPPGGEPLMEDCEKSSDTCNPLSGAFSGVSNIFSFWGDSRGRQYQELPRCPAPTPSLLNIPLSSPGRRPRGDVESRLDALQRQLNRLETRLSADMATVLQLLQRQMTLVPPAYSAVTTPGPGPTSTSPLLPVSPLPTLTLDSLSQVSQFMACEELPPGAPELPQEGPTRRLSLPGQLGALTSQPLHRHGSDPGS
How it was run: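 hERG-BacMam U2OS, 2000 cells/well; 0.7X FluxOR loading 1 hr RT dark; cpd ~10 min 37 °C; stim buffer; FDSS fluorescence 2 min @ 1 s; AC50 Hill fit.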

[2] = biological target: Luciferin 4-monooxygenase (Photinus pyralis) (UniProt P08659); assay: Biochemical firefly luciferase enzyme assay for NPC (AID 624030);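 also: purified P. pyralis luciferase at 10 nM with luciferin and ATP substrate; series mostly up to about 59 µM; nearly all actives have a fitted effect of over 70% in size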
Chain of Luciferin 4-monooxygenase (Photinus pyralis) (P08659 whole entry, looked up): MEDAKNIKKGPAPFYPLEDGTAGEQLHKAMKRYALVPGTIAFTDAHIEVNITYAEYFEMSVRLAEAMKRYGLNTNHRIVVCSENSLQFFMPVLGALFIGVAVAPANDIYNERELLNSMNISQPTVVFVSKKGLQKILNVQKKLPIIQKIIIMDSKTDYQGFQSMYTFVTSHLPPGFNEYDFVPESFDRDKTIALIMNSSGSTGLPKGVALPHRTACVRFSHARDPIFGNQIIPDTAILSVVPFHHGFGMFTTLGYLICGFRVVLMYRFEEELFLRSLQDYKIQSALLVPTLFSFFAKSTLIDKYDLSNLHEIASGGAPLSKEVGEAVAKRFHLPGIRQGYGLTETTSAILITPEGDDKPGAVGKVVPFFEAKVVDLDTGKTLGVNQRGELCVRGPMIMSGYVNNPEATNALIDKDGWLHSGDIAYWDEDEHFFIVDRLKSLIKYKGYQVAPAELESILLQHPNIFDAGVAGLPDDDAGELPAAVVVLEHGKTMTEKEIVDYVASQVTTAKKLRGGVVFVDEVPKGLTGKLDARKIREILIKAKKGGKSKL
How it was run: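 Purified P. pyralis luciferase at 10 nM in 50 mM Tris Acetate (final), luminescence read within 5 minutes of enzyme addition to compounds. Activity normalised to PTC124 versus DMSO; concentration-response curves classed by r2, magnitude and activity.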

[3] = S16 Schwann cell viability assay (CellTiter-Glo assay) (AID 624031);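 also: cellular ATP luminescence as a viability measure; series mostly up to about 58 µM; nearly all actives have a fitted effect of over 70% in size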
How it was run: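 Native S16 Schwann cells (rat), serum-containing medium, overnight attachment then 24 h drug exposure at 37 °C/5% CO2. CellTiter-Glo ATP signal; normalized to cell-free and vehicle wells.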

[4] = S16 Schwann cell PMP22 intronic element firefly luciferase assay (AID 624032); also: nearly all actives have a fitted effect of over 30% in size; also: potency is read from the fitted curve at half-maximal effect
How it was run: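 Rat S16 Schwann cells stably carrying firefly luciferase driven by a PMP22 intronic element, in 10% FBS, treated 24 h at 37 C. ONE-Glo luminescence normalized to PTC124 control and DMSO (0%); curves classed by r2, magnitude and activity.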

[5] = biological target: Glutaminase kidney isoform, mitochondrial (Homo sapiens) (UniProt O94925); assay: qHTS for Inhibitors of Glutaminase (GLS): LOPAC Validation (AID 624146); also: nearly all actives have a fitted effect of over 60% in size; also: potency is read from the fitted curve at half-maximal effect
Chain of Glutaminase kidney isoform, mitochondrial (Homo sapiens) (O94925 whole entry, looked up, canonical isoform): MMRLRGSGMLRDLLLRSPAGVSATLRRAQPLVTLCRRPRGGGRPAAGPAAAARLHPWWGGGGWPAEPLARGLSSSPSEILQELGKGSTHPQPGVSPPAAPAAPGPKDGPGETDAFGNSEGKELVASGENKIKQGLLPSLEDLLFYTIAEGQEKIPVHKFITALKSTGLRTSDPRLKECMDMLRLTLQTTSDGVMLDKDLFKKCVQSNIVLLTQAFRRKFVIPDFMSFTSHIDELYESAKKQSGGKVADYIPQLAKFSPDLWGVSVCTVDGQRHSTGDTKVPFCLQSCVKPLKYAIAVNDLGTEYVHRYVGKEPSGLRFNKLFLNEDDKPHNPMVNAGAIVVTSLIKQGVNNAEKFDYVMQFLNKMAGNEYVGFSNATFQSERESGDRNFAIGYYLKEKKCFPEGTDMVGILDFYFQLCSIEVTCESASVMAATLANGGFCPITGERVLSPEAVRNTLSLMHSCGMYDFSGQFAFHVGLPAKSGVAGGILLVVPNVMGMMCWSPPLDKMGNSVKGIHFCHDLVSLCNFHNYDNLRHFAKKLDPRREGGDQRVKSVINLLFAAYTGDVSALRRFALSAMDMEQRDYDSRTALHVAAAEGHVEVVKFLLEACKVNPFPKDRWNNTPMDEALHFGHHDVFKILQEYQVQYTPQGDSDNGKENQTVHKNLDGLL
How it was run: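 Enzyme dispensed in phosphate buffer (45 mM, pH 8.2, 0.02% Tween-20), compounds pinned in, then 1 mM L-glutamine solution and the glutamate oxidase–HRP–Amplex Red mix added; fluorescence read immediately and again after 30 min at room temperature.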

[6] = qHTS of Trypanosoma Brucei Inhibitors: LOPAC Validation (AID 624147)
How it was run: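 In this concentration-response screen, enzyme-free wells defined baseline while DMSO plates tracked drift. Each reaction combined TbPYK, substrate, compound and 130 uM ADP for 45 min at room temperature. Kinase-Glo Plus luminescence gave the signal.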

[7] = qHTS assay for small molecule antagonists of retinoid X receptor alpha signaling (AID 588546; active = well fitted inhibition curve with a large enough effect in the signal ratio, with a control signal flat, not every such curve was filed as active; the % refers to the signal ratio;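 also: cells stimulated with 9-cis-retinoic acid as agonist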); details: HEK293T RXRa-UAS-bla, beta-lactamase ratio, antagonist mode; measured here: W530 green channel, cytotoxicity proxy
How it was run: (§1)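 Beta-lactamase reporter inhibition, read as CCF4 fluorescence ratio (ex 405, em 460/530 nm) after 2 h at RT. HEK293T UAS-bla cells, 2500/well, were stimulated with 9-cis-RA at 500 or 100 nM final alongside test compound for 18 h at 37 C.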

[8] = biological target: Retinoic acid receptor RXR-alpha (Homo sapiens) (UniProt P19793); assay: as above; details: HEK293T RXRa-UAS-bla, beta-lactamase ratio, antagonist mode
Chain of Retinoic acid receptor RXR-alpha (Homo sapiens) (P19793 whole entry, looked up): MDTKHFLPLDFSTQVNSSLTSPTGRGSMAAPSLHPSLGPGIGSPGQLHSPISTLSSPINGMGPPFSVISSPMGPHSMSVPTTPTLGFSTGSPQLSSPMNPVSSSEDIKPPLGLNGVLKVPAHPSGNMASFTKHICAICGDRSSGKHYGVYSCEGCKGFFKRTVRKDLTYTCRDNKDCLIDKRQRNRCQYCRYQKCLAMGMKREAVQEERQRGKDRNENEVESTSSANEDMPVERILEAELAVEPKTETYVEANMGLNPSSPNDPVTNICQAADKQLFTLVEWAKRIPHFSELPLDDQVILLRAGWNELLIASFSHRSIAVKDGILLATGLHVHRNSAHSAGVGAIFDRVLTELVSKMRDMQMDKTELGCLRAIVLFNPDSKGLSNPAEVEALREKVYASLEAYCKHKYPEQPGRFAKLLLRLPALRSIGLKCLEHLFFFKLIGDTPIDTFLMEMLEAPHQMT
How it was run: as §1

[9] = biological target: Thyroid hormone receptor beta (Homo sapiens) (UniProt P10828); assay: qHTS assay for small molecule antagonists of thyroid hormone receptor beta signaling (AID 588547; active = well fitted inhibition curve with a large enough effect in the signal ratio, with a control signal flat, not every such curve was filed as active; the % refers to the signal ratio;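 also: cells stimulated with 0.4 nM T3 agonist during compound exposure; series mostly up to about 77 µM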); details: TR-UAS-bla HEK293, beta-lactamase ratio, antagonist mode, 18 h
Chain of Thyroid hormone receptor beta (Homo sapiens) (P10828 whole entry, looked up): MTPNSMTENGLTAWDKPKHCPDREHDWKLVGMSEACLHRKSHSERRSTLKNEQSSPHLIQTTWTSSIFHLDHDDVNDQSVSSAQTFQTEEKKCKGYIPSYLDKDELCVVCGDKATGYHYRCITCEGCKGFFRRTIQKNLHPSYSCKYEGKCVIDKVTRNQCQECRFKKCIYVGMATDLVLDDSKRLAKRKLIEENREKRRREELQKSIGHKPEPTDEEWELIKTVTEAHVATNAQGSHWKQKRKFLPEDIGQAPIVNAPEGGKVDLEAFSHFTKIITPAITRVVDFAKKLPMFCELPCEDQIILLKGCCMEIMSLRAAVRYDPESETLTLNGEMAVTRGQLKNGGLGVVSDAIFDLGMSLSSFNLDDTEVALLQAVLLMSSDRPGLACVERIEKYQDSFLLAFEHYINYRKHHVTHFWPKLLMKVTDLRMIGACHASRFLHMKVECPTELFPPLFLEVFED
How it was run: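 TR-UAS-bla GripTite HEK293 cells in 2% charcoal/dextran FBS medium; compounds 0.59 nM to 92 uM with T3 at 0.4nM final, 18 h at 37 C. Beta-lactamase read by CCF4 fluorescence (460/530 nm); Hill fits gave IC50 and efficacy.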

[10] = S16 Schwann cell PMP22 intronic element beta-lactamase assay (AID 624044; calls by dose curve; also: nearly all actives have a fitted effect of over 15% in size; also: potency is read from the fitted curve at half-maximal effect)
How it was run: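 Rat S16 Schwann cells with beta-Lac driven by a PMP22 intronic element, compound-treated 24 h at 37 °C. LiveBLAzer FRET B/G read: 460 nm normalized to potassium clavulanate vs DMSO; 535 nm FRET as viability; concentration-effect curves classified.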

SMILES | Potency [1] | Potency [2] | Potency [3] | Potency [4] | Potency [5] | outcome [6] | max response [7] [%] | max response [8] | activity change % (negative = inhibition) [9] | Potency [10]
CN1CCN(C2=Nc3ccccc3Oc3ccc(Cl)cc32)CC1 | 11.2 µM (active) and 10 µM (active) | inactive | inactive | inactive | inactive | inactive | – | – | – | –
Cc1ccc(S(=O)(=O)NC(=O)NN2CCCCCC2)cc1 | inactive | inactive | inactive | inactive | 10 µM (active) | inactive | -4.69 | -7.05% (inactive) | 5.89% (inactive) | inactive
O=C(O)CCCCCCCC(=O)O | inactive | inactive | inactive | inactive | inactive | inactive | -5.98 | 0.796% (inactive) | -5.44% (inactive) | inactive
CC(=O)Nc1nnc(S(N)(=O)=O)s1 | inactive | inactive | inactive | – | inactive | inactive | -6.44 | -1.61% (inactive) | -8.01% (inactive) | –
CCCCCN(CCCCC)C(=O)C(CCC(=O)O)NC(=O)c1ccc(Cl)c(Cl)c1 (stereo unspecified) | inactive | inactive | inactive | inactive | inactive | inactive | – | – | – | inactive
O=C(CCNNC(=O)c1ccncc1)NCc1ccccc1 | inactive | inactive | inactive | inactive | inactive | inactive | – | – | – | inactive
NC(N)=NC(=O)Cc1c(Cl)cccc1Cl | inactive | inactive | inactive | inactive | inactive | inactive | – | – | – | inactive
CCO/C([O-])=N/c1c[n+](N2CCOCC2)no1 | inactive | inactive | inactive | inactive | inactive | inactive | – | – | – | –
C[N+](C)(C)CCOC(=O)CCC(=O)OCC[N+](C)(C)C | inactive | inactive | inactive | inactive | inactive | inactive | – | – | – | –
CCOC(=O)c1cnc2c(cnn2CC)c1NN=C(C)C | inactive | inactive | inactive | inactive | – | inactive | – | – | – | inactive
CN=C(NC#N)NCCSCc1nc[nH]c1C | inactive | inactive | inactive | – | inactive | inactive | 1.01 | 4.57% (inactive) | 11.1% (inactive) | –
COc1cc(Cc2cnc(N)nc2N)cc(OC)c1OC | inactive | inactive | inactive | inactive | inactive | inactive | -17.2 | 0.608% (inactive) | -6.78% (inactive) | inactive
O=c1[nH]c(=O)n([C@H]2C[C@H](O)[C@@H](CO)O2)cc1Br | inactive | – | inactive | 4.05 µM (active) | inactive | inactive | 11.1 | 7.58% (inactive) | 7.23% (inactive) | 7.94 µM (active)
CCN(CC)CCOCCOC(=O)C1(c2ccccc2)CCCC1 | 12.6 µM (active) | inactive | inactive | inactive | inactive | inactive | – | – | – | inactive
CNC1(C)C2CCC(C2)C1(C)C (stereo unspecified) | inactive | inactive | inactive | inactive | inactive | inactive | – | – | – | –
Nc1ncn([C@@H]2O[C@H](CO)[C@@H](O)[C@H]2O)c(=O)n1 | inactive | inactive | inactive | – | inactive | inactive | -15 | 19.1% (inactive) | – | inactive
Cc1ccc(Cl)c(Nc2ccccc2C(=O)O)c1Cl | inactive | inactive | inactive | inactive | inactive | inactive | – | – | – | –
COc1ccc(CN(CCN(C)C)c2ccccn2)cc1 | 12.6 µM (active) and 14.1 µM (active) and 8.91 µM (active) | inactive | inactive | inactive | inactive | inactive | 1.42 | 2.77% (inactive) | -10.9% (inactive) | –
NS(=O)(=O)c1cc2c(cc1Cl)NC(C1CC3C=CC1C3)NS2(=O)=O (stereo unspecified) | inactive | inactive | inactive | inactive | inactive | inactive | – | – | – | inactive
